# According to the supplement of paper PMC8728848:
# About 410 targets per protein were measured; listed, in parts, are those with the strongest signals and a random draw of the rest.
# How the values were obtained:
# Test in all cases: glycan array binding signal (z-score within array); higher = stronger binding
# Conditions in all cases: glycan notation: IUPAC condensed, linker removed
# [1] = biological target: Fuc(a1-2)Gal(b1-3)GalNAc(a1-3)[Fuc(a1-2)]Gal(b1-4)GlcNAc
# Procedure, shortened: (§1)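 Columns mapping to the same glycan were averaged after glycan names were converted to IUPAC-condensed notation. The data come from 3228 arrays in the Consortium for Functional Glycomics database, limited to those with an available protein sequence. Binding is reported as a within-array Z-score averaged across arrays of one protein sequence and across linkers.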
# [2] = biological target: Fuc(a1-2)Gal(b1-3)GlcNAc(b1-3)Gal(b1-4)Glc
# Procedure, shortened: as §1
# [3] = biological target: Fuc(a1-2)Gal(b1-3)[Fuc(a1-4)]GlcNAc(b1-3)[Gal(b1-4)GlcNAc(b1-6)]Gal(b1-4)Glc
# Procedure, shortened: as §1
# [4] = biological target: Fuc(a1-2)[Gal(a1-3)]Gal(b1-3)GlcNAc(b1-2)Man(a1-3)[Fuc(a1-2)[Gal(a1-3)]Gal(b1-3)GlcNAc(b1-2)Man(a1-6)]Man(b1-4)GlcNAc(b1-4)GlcNAc
# Procedure, shortened: as §1
# [5] = biological target: Fuc(a1-2)[Gal(a1-3)]Gal(b1-3)GlcNAc(b1-2)Man(a1-3)[Fuc(a1-2)[Gal(a1-3)]Gal(b1-3)GlcNAc(b1-2)Man(a1-6)]Man(b1-4)GlcNAc(b1-4)[Fuc(a1-6)]GlcNAc
# Procedure, shortened: as §1
# [6] = biological target: Fuc(a1-2)[Gal(a1-3)]Gal(b1-3)GlcNAc(b1-3)GalNAc
# Procedure, shortened: as §1
# [7] = biological target: Fuc(a1-2)[Gal(a1-3)]Gal(b1-4)GlcNAc(b1-2)Man
# Procedure, shortened: as §1
# [8] = biological target: Fuc(a1-2)[Gal(a1-3)]Gal(b1-4)GlcNAc(b1-2)Man(a1-3)[Fuc(a1-2)[Gal(a1-3)]Gal(b1-4)GlcNAc(b1-2)Man(a1-6)]Man(b1-4)GlcNAc(b1-4)GlcNAc
# Procedure, shortened: as §1
# [9] = biological target: Fuc(a1-2)[Gal(a1-4)]Gal(b1-4)GlcNAc
# Procedure, shortened: as §1
# [10] = biological target: Fuc(a1-2)[GalNAc(a1-3)]Gal(b1-3)GlcNAc(b1-2)Man(a1-3)[Fuc(a1-2)[GalNAc(a1-3)]Gal(b1-3)GlcNAc(b1-2)Man(a1-6)]Man(b1-4)GlcNAc(b1-4)GlcNAc
# Procedure, shortened: as §1
# [11] = biological target: Fuc(a1-2)[GalNAc(a1-3)]Gal(b1-3)GlcNAc(b1-3)GalNAc
# Procedure, shortened: as §1
# [12] = biological target: Fuc(a1-2)[GalNAc(a1-3)]Gal(b1-4)GlcNAc(b1-2)Man(a1-3)[Fuc(a1-2)[GalNAc(a1-3)]Gal(b1-4)GlcNAc(b1-2)Man(a1-6)]Man(b1-4)GlcNAc(b1-4)[Fuc(a1-6)]GlcNAc
# Procedure, shortened: as §1
# [13] = biological target: Fuc(a1-2)[GalNAc(a1-3)]Gal(b1-4)GlcNAc(b1-3)GalNAc
# Procedure, shortened: as §1
# [14] = biological target: Fuc(a1-2)[GalNAc(b1-3)]Gal
# Procedure, shortened: as §1
# [15] = biological target: Fuc(a1-3)[Gal(b1-4)]GlcNAc(b1-4)Gal(b1-4)[Fuc(a1-3)]GlcNAc(b1-4)Gal(b1-4)[Fuc(a1-3)]GlcNAc
# Procedure, shortened: as §1
# [16] = biological target: Fuc(a1-3)[GalNAc(b1-4)]GlcNAc
# Procedure, shortened: as §1
# [17] = biological target: Gal(a1-3)Gal(b1-3)[Fuc(a1-4)]GlcNAc(b1-2)Man(a1-3)[Gal(a1-3)Gal(b1-3)[Fuc(a1-4)]GlcNAc(b1-2)Man(a1-6)]Man(b1-4)GlcNAc(b1-4)GlcNAc
# Procedure, shortened: as §1
# Gal(a1-3)Gal(b1-4)GlcNAc = biological target: Gal(a1-3)Gal(b1-4)GlcNAc
# Procedure, shortened: as §1
# [18] = biological target: Gal(a1-3)Gal(b1-4)GlcNAc(b1-6)GalNAc
# Procedure, shortened: as §1
# [19] = biological target: Gal(b1-3)GlcNAc(b1-3)Gal(b1-4)GlcNAc(b1-2)Man(a1-3)[Gal(b1-3)GlcNAc(b1-3)Gal(b1-4)GlcNAc(b1-2)Man(a1-6)]Man(b1-4)GlcNAc(b1-4)GlcNAc
# Procedure, shortened: as §1
# [20] = biological target: Gal(b1-3)[Fuc(a1-4)]GlcNAc(b1-3)Gal(b1-3)[Fuc(a1-4)]GlcNAc
# Procedure, shortened: as §1
# [21] = biological target: Gal(b1-3)[Fuc(a1-4)]GlcNAc(b1-3)Gal(b1-4)GlcNAc
# Procedure, shortened: as §1
# Gal(b1-4)Glc = biological target: Gal(b1-4)Glc
# Procedure, shortened: as §1
# [22] = biological target: Gal(b1-4)GlcNAc(b1-3)Gal(b1-4)GlcNAc(b1-3)Gal(b1-4)GlcNAc
# Procedure, shortened: as §1
# [23] = biological target: Gal(b1-4)GlcNAc(b1-3)Gal(b1-4)GlcNAc(b1-3)Gal(b1-4)GlcNAc(b1-3)Gal(b1-4)GlcNAc(b1-3)Gal(b1-4)GlcNAc(b1-2)Man(a1-3)[Gal(b1-4)GlcNAc(b1-3)Gal(b1-4)GlcNAc(b1-3)Gal(b1-4)GlcNAc(b1-3)Gal(b1-4)GlcNAc(b1-3)Gal(b1-4)GlcNAc(b1-2)Man(a1-6)]Man(b1-4)GlcNAc(b1-4)[Fuc(a1-6)]GlcNAc
# Procedure, shortened: as §1
# [24] = biological target: Gal(b1-4)GlcNAc(b1-3)Gal(b1-4)GlcNAc(b1-3)GalNAc
# Procedure, shortened: as §1
# [25] = biological target: Gal(b1-4)GlcNAc(b1-3)Gal(b1-4)GlcNAc(b1-3)[Gal(b1-4)GlcNAc(b1-3)Gal(b1-4)GlcNAc(b1-6)]GalNAc
# Procedure, shortened: as §1
# Gal3S(b1-4)GlcNAc6S = biological target: Gal3S(b1-4)GlcNAc6S
# Procedure, shortened: as §1
# [26] = biological target: Gal3S(b1-4)[Fuc(a1-3)]GlcNAc
# Procedure, shortened: as §1
# Gal3S6S(b1-4)GlcNAc6S = biological target: Gal3S6S(b1-4)GlcNAc6S
# Procedure, shortened: as §1
binder,measurement,setting,value
KISKRILTGKK [NK11 (Sus scrofa)],glycan array binding signal (z-score),[1],-0.539
same,glycan array binding signal (z-score),[2],0.203
same,glycan array binding signal (z-score),[3],-0.767
same,glycan array binding signal (z-score),[4],-0.23
same,glycan array binding signal (z-score),[5],-0.614
same,glycan array binding signal (z-score),[6],0.052
same,glycan array binding signal (z-score),[7],-0.085
same,glycan array binding signal (z-score),[8],0.702
same,glycan array binding signal (z-score),[9],0.014
same,glycan array binding signal (z-score),[10],-0.032
same,glycan array binding signal (z-score),[11],0.052
same,glycan array binding signal (z-score),[12],0.421
same,glycan array binding signal (z-score),[13],-1.25
same,glycan array binding signal (z-score),[14],-0.608
same,glycan array binding signal (z-score),[15],-0.886
same,glycan array binding signal (z-score),[16],-0.401
same,glycan array binding signal (z-score),[17],-0.06
same,glycan array binding signal (z-score),Gal(a1-3)Gal(b1-4)GlcNAc,-0.302
same,glycan array binding signal (z-score),[18],-0.147
same,glycan array binding signal (z-score),[19],-0.818
same,glycan array binding signal (z-score),[20],-0.425
same,glycan array binding signal (z-score),[21],3.41
same,glycan array binding signal (z-score),Gal(b1-4)Glc,-0.144
same,glycan array binding signal (z-score),[22],-0.612
same,glycan array binding signal (z-score),[23],-0.483
same,glycan array binding signal (z-score),[24],2.91
same,glycan array binding signal (z-score),[25],3.55
same,glycan array binding signal (z-score),Gal3S(b1-4)GlcNAc6S,3.4
same,glycan array binding signal (z-score),[26],2.52
same,glycan array binding signal (z-score),Gal3S6S(b1-4)GlcNAc6S,1.05
